KKLEB tox – counter-screen for CF NF-kB inhibitors: cytotoxicity; 360,000 tested, 0.36% active; activity change (cytotoxicity), % at 5 µM; KKLEB CF airway cells viability, ATPlite luminescence, overnight; active compounds read low; cells stimulated with P. aeruginosa culture filtrate;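 active = corrected activity change at or below -50% at 5 µM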
HIF-2a inh – blocks HIF-2a reporter activity; 786-0 RCC cells HIF-2a reporter, luciferase luminescence, overnight; inhibition, % at 18.8 µM; 360,000 tested, 0.72% active; AID 624352;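 active = inhibition of the luminescence signal of 40% or more relative to plate controls, in a single-dose primary screen at 18.75 µM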
Peg3 prom inh – inhibitors of Peg3 promoter | HeLa PEG-Prom luciferase reporter, luminescence, overnight | inhibition, % at 20 µM | 360,000 tested, 1.7% active;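 active = inhibition of at least 50% at 20 µM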
Shn3 3UTR inh – inhibitors of Schnurri-3 3'UTR reporter in osteoblasts; inhibition, % at 12.5 µM; 360,000 tested, 0.52% active; Clone20 osteoblast Shn3 3'UTR firefly luciferase, 24 h;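 active = mean inhibition of at least 75% with every replicate also reaching 75%; inconclusive = mean inhibition at least 75% but some replicate below; inactive = mean inhibition below 75%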
CF NFkB inh – inhibitors of cystic fibrosis induced NF-kB. KKLEB NF-kB-GFP reporter, PAF-induced, GFP fluorescence overnight. inhibition, % at 5 µM. 360,000 tested, 0.86% active. AID 588850;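 active = at least 50% inhibition at 5 µM, scaled per plate between neutral and stimulator controls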;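 also: PAF is a Pseudomonas aeruginosa culture filtrate used as stimulus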
Mdm2-MdmX confirm – Mdm2/MdmX (human) interaction inhibition, confirmed; shares compounds with HIF-2a inh; SaOS-2 split-luciferase Mdm2/MdmX complementation, luminescence; inhibition, % at 8 µM; 740 tested, 99% active;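 active = mean inhibition of the luminescence signal across two replicates at or above 26 percent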
Target sequence (O15151 whole entry, looked up): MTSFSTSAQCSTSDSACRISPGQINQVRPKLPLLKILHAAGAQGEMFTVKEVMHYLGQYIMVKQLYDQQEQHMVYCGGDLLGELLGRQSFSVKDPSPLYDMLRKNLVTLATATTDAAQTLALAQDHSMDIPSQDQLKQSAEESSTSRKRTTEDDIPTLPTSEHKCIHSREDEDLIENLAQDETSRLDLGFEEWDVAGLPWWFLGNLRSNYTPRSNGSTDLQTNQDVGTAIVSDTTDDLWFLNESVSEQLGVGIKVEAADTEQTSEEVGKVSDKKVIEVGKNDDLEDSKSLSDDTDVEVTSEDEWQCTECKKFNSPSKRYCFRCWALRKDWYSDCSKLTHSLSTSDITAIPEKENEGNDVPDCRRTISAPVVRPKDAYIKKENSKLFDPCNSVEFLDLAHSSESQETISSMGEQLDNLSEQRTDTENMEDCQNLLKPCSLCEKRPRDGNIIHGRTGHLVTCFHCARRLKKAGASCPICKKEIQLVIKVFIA
Target sequence (Q00987 whole entry, looked up): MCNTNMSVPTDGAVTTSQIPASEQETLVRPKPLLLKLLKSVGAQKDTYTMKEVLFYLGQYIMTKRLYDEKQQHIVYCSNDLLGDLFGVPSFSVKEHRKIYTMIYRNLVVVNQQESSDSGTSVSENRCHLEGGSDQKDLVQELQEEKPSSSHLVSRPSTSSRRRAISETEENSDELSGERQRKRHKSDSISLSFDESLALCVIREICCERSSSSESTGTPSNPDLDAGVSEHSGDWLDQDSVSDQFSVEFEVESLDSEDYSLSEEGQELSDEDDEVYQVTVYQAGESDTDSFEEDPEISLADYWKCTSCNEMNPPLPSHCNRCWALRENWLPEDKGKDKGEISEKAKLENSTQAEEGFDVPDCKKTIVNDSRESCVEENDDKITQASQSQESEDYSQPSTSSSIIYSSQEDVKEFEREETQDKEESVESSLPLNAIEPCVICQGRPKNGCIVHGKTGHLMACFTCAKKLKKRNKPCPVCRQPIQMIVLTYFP
HIF-2a inh conf – confirmation of HIF-2a inhibitors | 786-0 RCC cells, HIF-2a luciferase reporter luminescence, overnight | shares compounds with HIF-2a inh | 1,800 tested, 56% active | inhibition, % at 18.8 µM;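 active = mean inhibition across four replicates of at least 40 percent at the single tested concentration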
HIF-1a cs – counter-screen for HIF-2a inhibitors: HIF-1a inhibition in MiaPaCa-2 cells; shares compounds with HIF-2a inh; MiaPaCa-2 HIF-1a luciferase reporter, desferoxamine, overnight; inhibition, % at 18.8 µM; 1,800 tested, 72% active; AID 651589;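 active = mean inhibition of the reporter signal across four replicates at the single tested dose of 50% or more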
Hits are given with their value; . = inactive; ? = inconclusive; / = no result shown. Compounds with a hit are over-represented: about 2.6% of the library has one in this group of screens.

SMILES	KKLEB tox	HIF-2a inh	Peg3 prom inh	Shn3 3UTR inh	CF NFkB inh	HIF-2a inh conf	HIF-1a cs	others
Brc1ccccc1/C=N/N1CCCCC1	.	45.1	.	.	.	.	.
Cc1ccc(C(c2nnnn2Cc2ccccc2)N2CCN(Cc3ccccc3)CC2)cc1 (stereo unspecified)	.	.	.	.	.	/	/
Oc1cc(-c2ccc(N3CCCCC3)nc2)cc2cccnc12	.	.	.	?	.	/	/	Mdm2-MdmX confirm=98.7
CC(C)(C)c1ccc(C(=O)NCCCN2CCN(CCCNC(=O)c3ccc(C(C)(C)C)cc3)CC2)cc1	-71	73	109	.	.	/	/	Mdm2-MdmX confirm=102
CCOc1ccc(C(=O)Nc2nnc(SCC(=O)NCC3CCCO3)s2)cc1 (stereo unspecified)	.	54.5	.	.	.	59.0	.
C=CCNc1nc(Cl)nc(Nc2ccc([N+](=O)[O-])cc2)n1	.	.	.	.	.	/	/
O=C(CCCn1c(=S)[nH]c2cc3c(cc2c1=O)OCO3)NCCc1ccccc1Cl	.	.	.	.	.	/	/
CCCNC(=O)NS(=O)(=O)c1ccc(Cl)cc1	.	.	.	.	.	/	/
O=C(CN1C(=O)c2ccccc2S1(=O)=O)c1ccc(Cl)cc1Cl	.	55	.	.	.	82	90
CS(=O)(=O)c1ccc(S(=O)CC(=O)OCc2ccccc2)c([N+](=O)[O-])c1 (stereo unspecified)	.	91.0	109.8	97.0	88.7	52.5	105.8
COc1ccc(CCNc2ccc(S(N)(=O)=O)cn2)cc1	.	.	.	.	.	/	/
O=S(=O)(CCSc1nc2ccccc2o1)c1nc2ccccc2s1	.	57	.	.	57	70	90
CCCNC(=O)c1nnsc1S(=O)c1ccc(Cl)cc1 (stereo unspecified)	.	44	104	96	84	.	99
COc1cccc(/C=C2/CCC(CN(C)C)C2=O)c1 (stereo unspecified)	.	59.8	95.8	.	.	.	103.4
O=Cc1ccc(OCc2cccc(C(F)(F)F)c2)cc1O	.	.	.	.	.	/	/
Cc1cnn(C(=O)Cn2nc(C(F)F)c(Br)c2C)c1	.	.	.	.	.	/	/
COCCCNC(=O)COc1ccc(-c2nccc(-c3ccccn3)n2)cc1	.	40	.	.	.	.	.
CCCC[C@@H](CN[C@H](C)CNC)NCC1CCC(C(C)(C)C)CC1 (stereo partly specified)	/	/	/	/	/	/	/	Mdm2-MdmX confirm=103.2
CC(C)n1c(C(=O)OCC(=O)NCc2ccc3c(c2)OCO3)cc2sccc21	.	.	.	.	.	/	/
N#CCCn1c(-c2nonc2NC(=O)c2ccccc2Cl)nc2ccccc21	.	.	.	.	.	/	/
COCCN=C1N[C@@H](c2ccccc2)C(C(=O)OC)=C(C)N1Cc1ccccc1	.	.	.	.	.	/	/
Cc1coc2cc3oc(=O)c(CC(=O)N[C@@H](CC(C)C)C(=O)O)c(C)c3cc12	.	46.3	.	.	.	.	.
O=C(CCl)Nc1cc(SCC(O)CO)cc([N+](=O)[O-])c1 (stereo unspecified)	-93	86	106	.	96	88	107
Nc1ccccc1C#CC(=O)c1ccccc1	-85.0	89.3	103.8	99.2	89.1	57.2	105.0	Mdm2-MdmX confirm=103.5
CCCCCCCCC[n+]1cccc2c3ccccc3ccc21	.	.	113	89	.	/	/	Mdm2-MdmX confirm=101
SMILES	KKLEB tox	HIF-2a inh	Peg3 prom inh	Shn3 3UTR inh	CF NFkB inh	HIF-2a inh conf	HIF-1a cs	others
COc1ccc(Oc2nc3c(c(=O)n(C)c(=O)n3C)n2C)cc1	.	.	.	.	.	/	/
CN1CCN(CC(=O)N2CCn3c4c(c5cc(C6CCCCC6)ccc53)CCCC42)CC1 (stereo unspecified)	.	.	105.5	.	.	/	/	Mdm2-MdmX confirm=103.5
Oc1cc(-c2ccncc2)cc2cccnc12	.	.	.	89.2	.	/	/	Mdm2-MdmX confirm=100.7
CC1=C(C)/C(=N\OS(=O)(=O)c2ccccc2)C=CC1=O	.	85.7	105.5	.	.	/	/	Mdm2-MdmX confirm=103.2
COc1ccc(-c2ccc3[nH]c4c(c3c2)CCN2C(=O)[C@@H]([C@H](C)O)[C@@H](N(C)C(=O)Nc3cc(Cl)cc(Cl)c3)C[C@@H]42)cc1	.	.	.	.	.	/	/
COC(=O)N/N=C/c1ccc(OS(=O)(=O)c2ccc(C)cc2)c(OC)c1	.	.	.	.	.	/	/
Cc1nc2nc(C)n(CCN3CCOCC3)c(=O)c2c(-c2cccc([N+](=O)[O-])c2)c1C(=O)CCCCCCCCCCN1CCC(c2ccccc2)(c2ccccc2)CC1	.	84	95	?	.	.	107
Cc1nc2c(N=Nc3ccccc3F)c(N)nn2c(N)c1C#N	.	.	.	.	.	/	/
OCC1OC(n2ccc3c2ncn2ncnc32)C(O)C1O (stereo unspecified)	-57.1	54.0	.	.	68.4	.	54.1
FC(F)(F)c1cccc(Sc2nc(-c3ccccc3)nnc2C(F)(F)F)c1	.	44.5	.	/	.	.	69.9
CS(=O)(=O)c1ccc2nc(NC(=O)Nc3ccc(Cl)c(Cl)c3)sc2c1	.	.	.	.	.	/	/
CC(C)(C)c1ccc(S(=O)(=O)N2CCSC2)cc1	.	.	.	.	.	/	/
COc1ccc([C@H]2C[C@@H](n3cc(COC(=O)c4ccccc4)nn3)[C@H](O)CN2C(=O)C2CCCCC2)cc1	.	.	.	.	.	/	/
O=C(NC1CCCCCC1)c1c2c(nc3ccccc13)CCN(Cc1ccccc1)C2	.	.	.	.	.	/	/
CCOC(=O)c1sc(N(Cc2ccccc2)C(=O)CSc2nnc(C3CC3)n2N)nc1C	.	.	.	.	.	/	/
C/C(=N\NC(=O)C1CC1)c1ccc(Cl)c(Cl)c1	.	.	.	.	.	/	/
Cc1ccc(NC(=O)c2cc(N3C(=O)C=CC3=O)ccc2N2CCOCC2)cc1	.	68.5	108.0	.	.	68.5	.
CCCCN1CC(=O)N2[C@H]3c4cc(Cl)ccc4OC[C@@H]3[C@H](c3ccccc3)[C@]2(C)C1=O	.	.	.	.	.	/	/
O=C(Cc1ccc([N+](=O)[O-])cc1)N1N=C(C2CC2)CC1(O)C(F)(F)F (stereo unspecified)	.	.	.	.	.	/	/
Cn1c(-c2ccccc2)cc(=O)cc1-c1ccccc1	.	.	.	.	.	/	/
CCCCNC(=O)NNC(=O)c1ccc(F)cc1	.	.	.	.	.	/	/
CSc1nnc(-c2sc3cc(C(F)(F)F)cnc3c2-c2ccccc2)n1C	.	41.4	.	.	.	.	54.6
O=c1cccc2c1c1cc[nH]c3ccc(=O)n2c31	.	.	.	.	.	/	/	Mdm2-MdmX confirm=93
O=C(O)CCSc1ncnc2sc(-c3ccccc3)cc12	.	91.2	.	.	.	94.3	84.4

Assay outcomes from PubChem BioAssay.
